Most compounds without a hit are left out; they make up all but 2.9% or so of the library.
KDM5B inh: Primary screen for KDM5B Histone Demethylases FDH-coupled qHTS; Lysine-specific demethylase 5B (Homo sapiens), Q9UGL1; KDM5B demethylase, FDH-coupled NADH fluorescence (FDH is formaldehyde dehydrogenase); Potency, µM (doses to about 57.7 µM), actives largely listed as inhibitors; actives 2.6% (n = 220,000); AID 1347165, 2019; note: potency is the fitted concentration of half-maximal effect; 0% is about no effect; nearly all actives have a fitted effect of over 70% in size
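Coupled FDH/NAD⁺ fluorescence readout. KDM5BΔAP 200 nM final; compound titration, 10 min RT preincubation; substrate mix 12.5 µM H3K4me3, 25 µM 2-OG, 50 µM Fe(II), 100 µM ascorbate, 0.25 mM NAD⁺, 0.25 U/mL FDH; ΔRFU over 30 min.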
SNCA expr inhib: Primary qHTS assay for inhibitors of alpha-synuclein gene (SNCA) expression; HEK-293 SNCA-luciferase knock-in, luminescence, 24 h; Potency, µM (top dose mostly 57.2 µM), without a hit: at the highest dose activity change, negative = inhibition, most hits filed as inhibitors; actives 0.17% (n = 140,000); AID 1671194, 2021;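 note: potency is the fitted concentration of half-maximal effect; plate controls were DMSO cells for no effect and cell-free wells for full effect; nearly all actives have a fitted effect of over 45% in size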
SNCA viab count: GF-AFC viability counterscreen for inhibitors of alpha-synuclein gene (SNCA) expression | HEK-293-SNCA-luc viability, GF-AFC fluorescence, 24 h | Potency, µM (titrated, usually from 57.1 µM), without a hit: at the top dose activity change, negative = cytotoxicity, most hits filed as cytotoxic | actives 0.12% (n = 150,000) | AID 1671193, 2021;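 note: potency is the fitted concentration of half-maximal effect; 0% = DMSO-treated cells and -100% = medium-only wells without cells; nearly all actives have a fitted effect of over 30% in size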
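HEK-293-SNCA-luc cells (1500/well) plated 24 h, then exposed 24 h to a dilution series; GF-AFC added 30 min at 37C, fluorescence 405/540 nm; normalised to medium-only and DMSO wells, Hill fit.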
IP6K1 inhibitor: Primary qHTS assay for small molecule inhibitors of Inositol hexaphosphate kinase 1 (IP6K1) | AID 1645851, 2021 | Inositol hexakisphosphate kinase 1 (Homo sapiens), Q92551 | actives 0.81% (n = 140,000) | IP6K1 kinase, ADP-Glo luminescence, 2 h; active compounds read low | activity change, % (series mostly up to about 58 µM); in the data active = activity change below about -25%; note: % is set by controls: 0 for no effect and ±100 for the full control effect
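ADP-Glo luminescence measures ADP made by human IP6K1 during a 2 h RT reaction with ATP/IP6 (mix at 1.3 mM/130 uM); top library doses 57.5 and 19.1 uM final.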
Starred values were filed as active, the others as inactive; i = inactive; ? = inconclusive; . = no result given; [ ] = dose if it differs, or a comment. Unless noted, calls come from the whole dose curve; as a rule, active = well fitted curve in the direction sought with a large enough effect; inconclusive = small, poorly fitted or top-dose-only effect, or another doubt; inactive = no such curve, though single readings can be large; an effect the other way counts as inactive or inconclusive.

SMILES	KDM5B inh	SNCA expr inhib	SNCA viab count	IP6K1 inhibitor
O=C1NC2(CCCN(CC3CCCC3)C2)Oc2ccccc21 (centres undefined)	i	-6.4%[87.6 µM]	-2.4%[87.6 µM]	11.8
O=C(NCc1c[nH]c2ncccc12)c1cccc2[nH]ccc12	35.5µM*	-24.1%[87.6 µM]	5.5%[87.6 µM]	-5.4
COc1ccccc1CNC(=O)c1ccc2c(c1)N(Cc1cccc(Cl)c1)C(=O)c1ccccc1S2(=O)=O	?	-28.7%	0.3%	-3.3
COC(=O)CNC(=O)c1cc(-c2ccccc2OC)c2nncn2n1	i	44.4%	-10.4%	2.3
Cc1nn(-c2ccc(F)cc2)c(C)c1CNC(=O)C1NCCc2[nH]cnc21 (centres undefined)	12.6µM*	7.5%	1.3%	0.0
Fc1ccc(Cc2noc(-c3nc(-c4ccc5c(c4)OCO5)no3)n2)cc1	?	0.4%	-2.1%	0.0
CCc1nc2c(c(-c3ccc(O)cc3)n1)CCN(Cc1cccn1C)CC2	i	-17.6%	3.4%	8.5
CN1CCC2(C1)CN(Cc1ccccc1)c1ccc(C(=O)NC3CCC(O)CC3)cc12 (centres undefined)	39.8µM*	5.2%[87.6 µM]	0.1%[87.6 µM]	9.8
Cc1ccsc1C(=O)OCC(=O)NC(=O)NC1CCCC1	i	.	.	.
O=C1NCC2(CCCN(C(=O)CCc3nc4ccccc4[nH]c3=O)C2)O1 (centres undefined)	22.4µM*	6.3%	1.0%	10.1
Cc1ccc(C(CC(=O)N2CCc3ccccc3C2)c2cn(C)c3ccccc23)cc1 (centres undefined)	17.8µM*	4.4%	9.0%	3.7
O=C(NCc1ccc(-n2cccn2)cc1)c1cc(F)ccc1Br	i	.	.	.
CC(C)Cc1cc(CNc2nccc(-c3cc(C(=O)O)ccn3)n2)no1	31.6µM*	6.8%	2.4%	16.6
O=C1NC(=NC2CCCCC2)C2(CCCN([S+](=O)([O-])c3cccs3)C2)N1c1cccnc1 (centres undefined)	i	-9.7%	4.7%	-4.2
Cc1nc2cnc(Oc3ccccc3)nc2n(-c2ccccc2)c1=O	.	3.9%	-16.9%	.
COc1ncccc1-c1cnc2[nH]cc(CC(=O)NC3CC3)c2c1	?	42.4%[87.6 µM]	-14.8%[87.6 µM]	-16.5
O=C(CCc1ccccc1)N1CCCC2(C1)Nc1cccnc1NC2=NC1CCCC1 (centres undefined)	25.1µM*	19.0%	-22.2%	1.6
O=C(CN1CC2CC(C1)[C@H]1CCCC(=O)N1C2)N1CCN(c2ncccn2)CC1 (some centres undefined)	?	19.0%	5.1%	12.1
CC1(COc2cccnc2)COc2ccc(C(=O)NCCc3ccccc3)cc2N1 (centres undefined)	35.5µM*	11.6%[87.6 µM]	-21.8%[87.6 µM]	17.0
COCCNC(=O)c1nc(-c2cccc(C(F)(F)F)c2)c2ccccn12	15.8µM*	6.8%	11.1%	8.2
O=C(c1ccoc1)N1CC[C@@H]2COCCN(Cc3ccccc3)[C@@H]2C1	i	55.2%	-4.9%	14.8
CCOc1cc(C2C(C(=O)OC)=C(C)NC3=C2C(=O)c2ccccc23)ccc1OCc1ccccc1 (centres undefined)	i	.	.	.
O=C(NCCC1CCN(C(=O)Nc2cc(F)cc(F)c2)CC1)c1ccccc1	i	78.7%	-3.5%	-11.1
CCOCC(=O)N1CCCn2cc(-c3ccccc3)nc21	?	10.9%	-6.6%	0.6
Cc1ccc(CNC(=O)CCc2ccnc(N3CCCC3)c2)cc1	31.6µM*	-27.8%	6.9%	-4.9
SMILES	KDM5B inh	SNCA expr inhib	SNCA viab count	IP6K1 inhibitor
Cc1noc(C)c1-c1cc2c(cc(-c3ccccc3)n2C)c(-c2cccnc2)n1	i	-10.5%[87.6 µM]	-19.3%[87.6 µM]	-13.8
Cc1ccc(-c2cc3c(ccn3C)c(C(=O)NCc3cccnc3)n2)cn1	i	59.9%[87.6 µM]	-9.3%[87.6 µM]	6.6
CCCC1=Nc2cc(C(=O)NC3CCCC3)ccc2Sc2ccc(C)cc21	i	-28.5%	-14.9%	20.3
COc1ccc(CN2Cc3[nH]cnc3C[C@H]2C(=O)NCc2ccc(Cl)cc2)c2ccccc12	?	?	?	0.8
N#Cc1cccc(-c2ccc3ncnc(NCc4cccnc4)c3c2)c1	.	3.9%	4.3%	.
COc1cc2ncnc(Nc3ccc(F)c(Cl)c3)c2cc1NC(=O)/C=C/CN1CCCCC1	.	.	23.8µM*	2.2
COc1ccc(-c2nc(CCNC(=O)c3cc(OC)c(OC)c(OC)c3)cs2)cc1	?	29.7%	-7.0%	-12.5
COc1ccc(-c2ccc3c(n2)CN(Cc2ccccc2)C(=O)CO3)cc1F	20µM*	7.5%[87.6 µM]	-15.6%[87.6 µM]	-6.6
COc1ccc(OCC(=O)Nc2ccc3c(c2)nc(CN2CCN(C(C)=O)CC2)n3C)cc1	i	.	.	.
COCc1nc2nc(-c3ccccc3)c(-c3ccc(OC)nc3)cc2n1C	35.5µM*	-16.2%[87.6 µM]	2.7%[87.6 µM]	18.8
CC(C)CNc1ccc2c(n1)C(C)(C(=O)Nc1cccnc1)CN(Cc1ccccc1)C2 (centres undefined)	31.6µM*	?	-6.1%[87.6 µM]	7.2
Cc1ccc(NC(=O)CCNc2cnc3cnccn23)cc1F	22.4µM*	-28.7%	1.6%	25.8
CNc1nc2c(c(=O)n(C)c(=O)n2C)n1CCc1ccccc1	i	.	.	.
Cc1ccc(C(=O)COc2cccn3c(=O)c(-c4cc(C)n(-c5ccccc5)n4)c(C)nc23)cc1	?	4.7%	-26.1%	5.5
COc1ccc(N2CCN(S(=O)(=O)CCNC(=O)Cc3ccc(-c4ccccc4)cc3)CC2)cc1	i	29.6%	23.3%	-27.5*
O=c1c2nc(N3CCC(c4ccccc4)CC3)ccc2ncn1Cc1ccccn1	?	-8.8%[87.6 µM]	-2.3%[87.6 µM]	-2.7
Cc1ccc(C(=O)N2CCCC(C(=O)N3CCCC3c3nc4ccncc4[nH]3)C2)cc1 (centres undefined)	.	15.6%	-6.5%	-7.7
COc1ccccc1CN1CCCn2nc(C)c(-c3ccccc3C(N)=O)c21	31.6µM*	3.55µM*	?	13.1
COc1ccc(-c2nc3c(C)cccc3cc2CN2CC[C@@H](O)C2)cc1	17.8µM*	22.0%	?	1.7
COc1cccc(-c2cc(-c3ccc(=O)[nH]c3)c3cncn3c2)c1	?	-25.9%[87.6 µM]	5.5%[87.6 µM]	-15.4
COc1ccc(-c2cccc(CCOc3cnc4c(ccn4CC(=O)O)c3)c2)c(C)c1	39.8µM*	-5.0%[87.6 µM]	0.8%[87.6 µM]	-17.6
